From PubChem BioAssay (NCATS)
Where “and” joins values, the source holds several entries; their conditions need not be identical. Identical values can stand only once. Inconclusive results are not listed. Where a call stands in place of a potency, no number is given. Calls of active or inactive are those of the source. Calls follow the shape of the dose curve; as a rule, active = well fitted curve in the direction sought with a large enough effect; inconclusive = small, poorly fitted or top-dose-only effect, or another doubt; inactive = no such curve, though single readings can be large; an effect the other way counts as inactive or inconclusive.

Assays:
[1] = target: Cytochrome P450 3A7 (Homo sapiens) (UniProt P24462); assay: Cytochrome P450 family 3 subfamily A member 7 (CYP3A7) small molecule antagonists: luciferase biochemical qHTS assay (AID 1963596); also: nearly all actives have a fitted effect of over 40% in size
Summary of the method: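 Luminescence read-out (relative luminescence units) after 20 min with detection reagent, which stops the reaction. Enzyme, proluciferin substrate and compound preincubated 10 min, RT; NADPH regeneration system then started 1 h reaction. Ketoconazole as positive control.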

[2] = Viability qHTS for spleen associated tyrosine kinase inhibitor (SYKi) drug resistant MV4-11 cells (AID 1963824); also: nearly all actives have a fitted effect of over 35% in size; also: potency is read from the fitted curve at half-maximal effect
Summary of the method: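 SYK-inhibitor-resistant MV4-11 AML cells were seeded at 500 per well onto compound and cultured 72 hours (37 °C, 5% CO2). CellTiter-Glo was then added, and after 10 min at room temperature, luminescence gave viability.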

[3] = Viability qHTS for spleen associated tyrosine kinase inhibitor (SYKi) naive MV4-11 cells (AID 1963823); also: nearly all actives have a fitted effect of over 40% in size; also: potency is read from the fitted curve at half-maximal effect
Summary of the method: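 Viability of MV4-11 AML cells lacking prior SYK inhibitor exposure is scored by CellTiter-Glo luminescence following 72 hr compound incubation at 37 C, 5% CO2, seeded at 500 cells per well.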

[4] = Cellular viability qHTS for adrenocortical cancer (ACC) cell line NCI-H295R (AID 1963990); also: nearly all actives have a fitted effect of over 60% in size; also: potency is read from the fitted curve at half-maximal effect
Summary of the method: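 Viability of NCI-H295R after 48 h of treatment (final up to 46 uM) measured through cellular ATP luminescence.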

Cytochrome P450 3A7 (Homo sapiens), sequence (P24462 whole entry, looked up): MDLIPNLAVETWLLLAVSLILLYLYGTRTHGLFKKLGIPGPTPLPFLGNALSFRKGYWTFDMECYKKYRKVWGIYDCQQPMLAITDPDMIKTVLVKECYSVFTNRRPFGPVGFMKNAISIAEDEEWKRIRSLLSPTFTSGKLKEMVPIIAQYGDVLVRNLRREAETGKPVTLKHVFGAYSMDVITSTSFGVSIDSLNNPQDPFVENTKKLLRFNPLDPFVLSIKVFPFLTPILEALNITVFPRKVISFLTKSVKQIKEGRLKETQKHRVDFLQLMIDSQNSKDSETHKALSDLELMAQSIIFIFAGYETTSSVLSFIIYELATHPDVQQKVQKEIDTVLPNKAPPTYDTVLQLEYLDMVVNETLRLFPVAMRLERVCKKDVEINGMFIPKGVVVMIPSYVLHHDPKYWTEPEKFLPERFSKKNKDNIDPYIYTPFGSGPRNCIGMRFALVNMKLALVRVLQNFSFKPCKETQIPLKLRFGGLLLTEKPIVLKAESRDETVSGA

In the case of `CN1CCc2nc(C(=O)N[C@@H]3C[C@@H](C(=O)N(C)C)CC[C@@H]3NC(=O)C(=O)Nc3ccc(Cl)cn3)sc2C1`, the Potency [1] is reported as “inactive” and the Potency [2] is reported as “inactive”.
In the case of `CCNC(=O)N1CCCN(c2ccc(C(=O)NCCc3ccc(Cl)cc3Cl)cc2NC(=O)c2cccc(Cl)c2)CC1`, the Potency [1] is reported as “inactive” and the Potency [2] is reported as 20.6 µM (active).
In the case of `CCOC(=O)N1CCC(N2CCC[C@@H](NC(=O)c3ccccc3C)C2)CC1`, the Potency [1] is reported as “inactive” and the Potency [2] is reported as 14.6 µM (active).
In the case of `Cc1nc2sc(C(=O)NCc3ccncc3)c(N)c2c(C)c1Cl`, the Potency [1] is reported as “inactive” and the Potency [2] is reported as “inactive”.
In the case of `O=C(NCc1ccccc1)c1ccc2c(=O)n(-c3cccc(C(F)(F)F)c3)c(=S)[nH]c2c1`, the Potency [1] is reported as “inactive” and the Potency [2] is reported as “inactive”.
For `O=C(N[C@@H]1CCCc2c1cnn2-c1ccc(F)cc1F)c1ccccn1`, the Potency [1] was “inactive” and the Potency [2] was 14.6 µM (active).
In the case of `COC(=O)c1ccc2c(c1)nc(NC(=O)c1ccccc1)n2CCCc1ccccc1`, the Potency [1] is reported as “inactive” and the Potency [2] is reported as “inactive”.
In the case of `O=C(Nc1nnc(-c2ccc3c(c2)OCCO3)o1)C1CCCCC1`, the Potency [1] is reported as “inactive” and the Potency [2] is reported as “inactive”.
For `CC[C@H]1OC(=O)C[C@@H](O)[C@H](C)[C@@H](O[C@@H]2O[C@H](C)[C@@H](O)[C@H](N(C)C)[C@H]2O)[C@@H](CCN2C[C@H](C)C[C@H](C)C2)C[C@@H](C)C(=O)/C=C/C(C)=C/[C@@H]1CO[C@@H]1O[C@H](C)[C@@H](O)[C@@H](OC)[C@H]1OC`, the Potency [1] was “inactive” and the Potency [2] was “inactive”.
With `Cc1cc(CS(=O)(=O)c2ccccc2)cc(OCc2ccc(CN3CCCC3CO)cc2)c1` (stereo not given) the Potency [1] was “inactive” and the Potency [2] was 14.6 µM (active).
With `CC1(c2nc3c(C(N)=O)cccc3[nH]2)CCCN1` (stereo not given) the Potency [1] was “inactive” and the Potency [2] was “inactive”.
In the case of `CC(C)(C)c1cc(C=O)cc(C(C)(C)C)c1O`, the Potency [1] is reported as “inactive”, the Potency [3] is reported as “inactive” and the Potency [4] is reported as “inactive”.
With `CN1CCN(C2=Nc3ccccc3Nc3ccc(O)cc32)CC1` the Potency [1] was “inactive” and the Potency [2] was “inactive”.
With `c1ccc(N2CCN(CCc3nn[nH]n3)CC2)cc1` the Potency [1] was “inactive” and the Potency [2] was “inactive”.
For `NC(=O)c1ccccc1O`, the Potency [1] was “inactive” and the Potency [2] was “inactive”.
For `O=C(O)CNC(=O)c1ccccc1I`, the Potency [1] was “inactive” and the Potency [2] was “inactive”.
In the case of `CC(C)CCC(=O)CC1c2ccccc2C(=O)N1c1ccc2ccc(Cl)nc2n1` (stereo not given), the Potency [1] is reported as “inactive” and the Potency [2] is reported as “inactive”.
With `CCc1cc(Cl)c(OC)c(C(=O)NC[C@@H]2CCCN2CC)c1O` the Potency [1] was “inactive”, the Potency [3] was “inactive” and the Potency [4] was “inactive”.
In the case of `O=C(Cc1ccc(-c2ccccc2)cc1)NC1CCC1`, the Potency [1] is reported as “inactive” and the Potency [2] is reported as “inactive”.
For `CCC(=O)N1CCOc2c(cc(-c3ccc(OC)c(OC)c3)cc2OC[C@H]2CCCN(C)C2)C1`, the Potency [1] was “inactive” and the Potency [2] was 7.31 µM (active).
For `CC(CNS(=O)(=O)C(C)C)c1ccc(-c2ccc(C#N)cc2)cc1` (stereo not given), the Potency [1] was “inactive” and the Potency [2] was 2.59 µM (active).
For `COc1cc2ncnc(Nc3cccc(I)c3)c2cc1OC`, the Potency [1] was “inactive” and the Potency [2] was 2.91 µM (active) and 13 µM (active).
With `CCC[C@H](N[C@@H](C)C(=O)N1[C@H](C(=O)O)C[C@@H]2CCCC[C@@H]21)C(=O)O` the Potency [1] was “inactive” and the Potency [2] was “inactive”.
In the case of `CN(C)C(=O)C(=O)c1cn(C)c2cc(Cl)c(C(=O)N3CCC(Cc4ccc(F)cc4)CC3)cc12`, the Potency [1] is reported as “inactive” and the Potency [2] is reported as 8.2 µM (active).
In the case of `COc1cc(N2CCOCC2)ccc1NC(=O)c1csc(-c2cccnc2)n1`, the Potency [1] is reported as “inactive” and the Potency [2] is reported as 0.259 µM (active).
With `CCCN1CCC[C@@H](c2cccc(S(C)(=O)=O)c2)C1` the Potency [1] was “inactive” and the Potency [2] was 10.3 µM (active).
For `Cn1c2ccc(NC(=O)c3ccccc3)cc2c(=O)n2nc(C(=O)O)cc12`, the Potency [1] was “inactive” and the Potency [2] was “inactive”.
For `Cc1nc(-c2cn3c(n2)-c2ccc(-c4cnn(C(C)(C)C(N)=O)c4)cc2OCC3)n(C(C)C)n1`, the Potency [1] was “inactive”, the Potency [3] was 0.148 µM (active) and the Potency [4] was 2.51 µM (active).
In the case of `c1ccc(C(OC2CCN(CCCc3nn[nH]n3)CC2)c2ccccc2)cc1`, the Potency [1] is reported as “inactive” and the Potency [2] is reported as “inactive”.
With `Cc1onc(-c2ccccc2)c1C(=O)N1CCN(c2ccc([N+](=O)[O-])cc2Cl)CC1` the Potency [1] was “inactive” and the Potency [2] was 13 µM (active).
For `CC(C)(C)c1ccc(C(O)CCCN2CCC(C(O)(c3ccccc3)c3ccccc3)CC2)cc1` (stereo not given), the Potency [1] was “inactive”, the Potency [3] was 21.1 µM (active) and the Potency [4] was 4.11 µM (active).
For `C[C@@H](c1ncncc1F)C(O)(Cn1cncn1)c1ccc(F)cc1F` (stereo not given in full), the Potency [1] was “inactive”, the Potency [3] was “inactive” and the Potency [4] was “inactive”.
In the case of `N#Cc1ccc2[nH]c(O)c(-c3ccc(CN4CCOCC4)cn3)c2c1`, the Potency [1] is reported as “inactive” and the Potency [2] is reported as “inactive”.
For `CC(C)(C)NCC(O)COc1cccc2c1CCCC2=O` (stereo not given), the Potency [1] was “inactive” and the Potency [2] was “inactive”.
With `CN1CCN(c2nc(-c3ccc(C(=O)NC4(C(=O)NCC#N)CCCCC4)cc3)cs2)CC1` the Potency [1] was “inactive” and the Potency [2] was “inactive”.
